This is an account of results in PubChem BioAssay AID894 (National Center for Advancing Translational Sciences (NCATS), 2007).

The whole screen tested about 150,000 compounds, of which about 6,500 (4.3%) were called active. Another 12% or so got no clear call; they are omitted. This excerpt belongs to a sample that is enriched for actives. A number with no mark means an inactive call. Calls come from the whole dose curve; as a rule, active = well fitted inhibition curve with a large enough effect (not every such curve was filed as active); inconclusive = small, poorly fitted or top-dose-only effect, or another doubt; inactive = no such curve, though single readings can be large or run the other way.
% is set by controls: 0 for no effect and ±100 for the full control effect; potency is the fitted concentration of half-maximal effect.

15-hydroxyprostaglandin dehydrogenase [NAD(+)] (Homo sapiens), sequence (P15428 whole entry, looked up): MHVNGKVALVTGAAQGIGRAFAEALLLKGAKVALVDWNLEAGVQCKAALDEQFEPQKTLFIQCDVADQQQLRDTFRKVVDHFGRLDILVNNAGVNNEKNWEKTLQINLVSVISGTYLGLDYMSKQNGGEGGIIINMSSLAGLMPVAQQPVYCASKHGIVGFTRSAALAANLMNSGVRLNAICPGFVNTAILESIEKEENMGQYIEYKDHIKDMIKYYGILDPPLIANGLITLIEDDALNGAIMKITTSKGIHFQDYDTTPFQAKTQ

The assay has as its target 15-hydroxyprostaglandin dehydrogenase [NAD(+)] (Homo sapiens) (UniProt P15428). Briefly: qHTS Assay for Inhibitors of HPGD (15-Hydroxyprostaglandin Dehydrogenase). The conditions noted are these: purified HPGD, NADH fluorescence kinetic, PGE2 substrate; activity change, negative = inhibition: active compounds read low. In outline:
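20 nM HPGD preincubated 15 min at room temperature with compound in 50 mM Tris-HCl pH 8, 0.01% Tween 20. Started with 1 mM NAD+ and 30 uM prostaglandin E2; NADH fluorescence (360/450 nm) read 5 times over 30-s intervals, last minus first.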
As to `Cc1cc(C(=O)Nc2c(C)n(C)n(-c3ccccc3)c2=O)cs1`, the activity change, negative = inhibition was -6.25%. Same read-out and setting: the same measure for `CC(=O)Nc1ccn(Cc2c(F)cccc2Cl)n1`: -0.326%; for `Cc1nc2ccccc2c(=O)n1CCCn1ccnc1`: -6.43%.

Regarding `CCOc1ccc(/C=N/OCC(=O)NCc2cccs2)cc1`, the Potency is 15.8 µM (active). In the case of `CCCCC(NS(=O)(=O)c1ccc(C)cc1)C(=O)Oc1ccc2c3c(c(=O)oc2c1)CCC3` (configuration not stated), the activity change, negative = inhibition was -8.04%. On the same count and under the same terms, next, `Cn1nnc(NC(=O)CSc2ncn[nH]2)n1`: -3.42%; `Cc1cc(OCCCC(=O)NCCN2C(=O)S/C(=C\c3cccnc3)C2=O)ccc1Cl`: -5.63%. Same read-out and setting: next, `COc1ccccc1-c1nnc(NC(=O)c2cccc(N3C(=O)CCC3=O)c2)o1`: -9.42%.

As for `Cn1cccc1C(=O)Nc1nccs1`, the Potency was 31.6 µM (active). In the case of `Cc1ccc(/C=C/C(=O)Nc2cc(S(=O)(=O)N3CCCCCC3)ccc2OCC(F)(F)F)o1`, the activity change, negative = inhibition is -24.4%. Take `O=C1C=C(c2ccccc2)CCC1`: the activity change, negative = inhibition was -3.18%. For the molecule `CC1CCc2sc(C(=O)N/N=C/C3CCCCC3)cc2C1` (configuration not stated), the activity change, negative = inhibition is -7.97%. For the molecule `Cc1ccc(/C=N/NC(=O)CNC(=O)COc2ccccc2)o1`, the activity change, negative = inhibition is -5.29%. The same measure, in the same setting: the same measure for `Cn1c(CNC(=O)c2ccccc2F)nnc1SCc1ccc(F)cc1`: -8.88%; for `CCCNC(=O)c1ccc(Cl)c(Cl)c1`: -21.6%. With `O=C(COc1cccc(F)c1)Oc1ccc(C(=O)c2ccccc2)cc1`, the Potency was 7.94 µM (active).

For the molecule `CCCCC(CC(C)O)c1n[nH]c(=S)n1-c1ccccc1` (configuration not stated), the activity change, negative = inhibition was -3.38%. Same read-out and setting: the same measure for `O=C(NCc1cccs1)C(=O)NCC1OCCCN1S(=O)(=O)c1ccc(F)cc1` (configuration not stated): -5.48%. Regarding `O=C(NC1CC1)c1ccc2c(c1)NC(=O)c1ccccc1S2`, the Potency is 20 µM (active). For the molecule `COc1ccc(CCNC(=O)CSc2nnc(-c3cccc(F)c3)o2)cc1OC`, the activity change, negative = inhibition was -14.4%. In the case of `Cc1cccc(C(=O)NCC(=O)OCC(=O)N2CC3(C)CC2CC(C)(C)C3)c1` (configuration not stated), the activity change, negative = inhibition is -5.91%. For the molecule `Nc1nc(CC(=O)CSc2ccc(Cl)cc2)nc(Nc2ccc(F)cc2)n1`, the activity change, negative = inhibition was -7.75%.

With `CC1CCN(C(=O)c2ccc(CSc3ccc(Cl)cc3)cc2)CC1`, the Potency is 0.891 µM (active). For the molecule `O=C(NCc1ccco1)c1sc2cccc(F)c2c1Cl`, the Potency is 3.98 µM (active). On to `COC(=O)C(C(=O)OC)[C@@H](NC=O)c1ccccc1`, for which the activity change, negative = inhibition is -1.83%. On the same count and under the same terms, the same measure for `COc1ccc(C)cc1NC(=O)CSc1ccc(Cl)cc1`: -13.4%; for `c1nnc2c3c4c(sc3ncn12)CCC4`: -16.5%; for `O=C(c1cncc(Br)c1)N1CCN(c2ccc([N+](=O)[O-])cc2)CC1`: -27.4%.

In the case of `CC(=O)c1c(C)[nH]c(C(=O)OCC(=O)Nc2cc(S(=O)(=O)N3CCCCC3)ccc2C)c1C`, the activity change, negative = inhibition is -12.5%. Still for that read-out and setting: the same measure for `CCCCC/C=C\C/C=C\CCCCCCCCCC(=O)O`: -12.4%. Consider `O=C(CSc1nc(-c2ccco2)cc(C(F)(F)F)n1)N1CCc2ccccc2C1`, for which the Potency was 2.24 µM (active). As for `Cc1ccc(C(=O)Nc2c(C#N)c(C)c(C)n2Cc2ccccc2)cc1`, the activity change, negative = inhibition was -7.72%.

For the molecule `O=C(c1cccnc1)N(c1cc2sc(=O)oc2c2ccccc12)S(=O)(=O)c1ccccc1`, the Potency is 17.8 µM (active). On to `Cc1onc(-c2ccccc2)c1C(=O)N1CCOCC1`, for which the activity change, negative = inhibition was 0.967%. With `O=C(/C=C/c1ccc(Cl)cc1)N1CCN(c2ccccc2[N+](=O)[O-])CC1`, the activity change, negative = inhibition is -15%. In the case of `CCOC(=O)Cc1csc(NC(=O)CSc2ccc(Br)cc2)n1`, the activity change, negative = inhibition is -1.05%. As for `C[C@@H](O)c1nc2ccccc2n1N`, the activity change, negative = inhibition was -7.02%. In the case of `CCn1cc(CNC(=O)c2cc([N+](=O)[O-])c(C)c([N+](=O)[O-])c2)cn1`, the activity change, negative = inhibition was -7.17%. As for `CC(=O)Nc1ccc(S(=O)(=O)NCCc2ccccc2)cc1`, the activity change, negative = inhibition was -7.41%. Take `S=c1[nH]nc(-c2ccco2)n1/N=C/c1ccc(Br)s1`: the Potency is 2.82 µM (active). `CC(=O)c1c(N2CCOCC2)nc(=S)n(-c2cc(C)ccc2C)c1C`: the activity change, negative = inhibition was -12.5%. The same measure, in the same setting: next, `Cc1nc2ccccc2c2oc(C(=O)NCC3CCCO3)cc12` (configuration not stated): -26%; `CCOC(=O)C1CCCN(C(=O)c2cncc(Br)c2)C1` (configuration not stated): -7.12%. With `CC(CCc1ccccc1)NC(=O)c1ccc(Br)o1` (configuration not stated), the Potency is 15.8 µM (active). In the case of `CCOC(=O)c1cc2n(c1C)-c1ccccc1C2=O`, the activity change, negative = inhibition is -17.5%. On the same count and under the same terms, next, `Cc1cc(N2CCOCC2)nc(-c2ccc(Br)cc2)n1`: -7.33%. As for `CCCc1nnc(NC(=O)CN2C(=O)c3ccccc3S2(=O)=O)s1`, the Potency was 14.1 µM (active). For the molecule `C/C(=N/NC(=O)c1ccc(Br)o1)c1ccc(C)o1`, the activity change, negative = inhibition was -27.2%. Consider `CC(C)(C)C(=O)NC(NC(=S)Nc1ccc(S(N)(=O)=O)cc1)C(Cl)(Cl)Cl` (configuration not stated), for which the activity change, negative = inhibition is -0.407%. For the molecule `CCCCc1cc2c(s1)CCCC/C2=N/O`, the activity change, negative = inhibition was -24.8%. The same measure, in the same setting: next, `COc1ccc(Nc2ncnc3ccc(OC)cc23)cc1`: -4.83%.

As for `O=C1C=C(c2ccc(Cl)cc2)C(=O)N1Nc1ccccc1`, the Potency is 22.4 µM (active).
